Bioassay records from PubChem BioAssay.
Sampled rows, rich in hits. Any-hit rate of the full collection: about 4.1%.
IDE cell inh – human IDE inhibitors in live cells, primary screen, fluorescence polarization, HEK cells, FAbetaB substrate. inhibition, % at 5.59 µM. FAbetaB cleavage. Insulin-degrading enzyme (Homo sapiens), P14735. 320,000 tested, 0.41% active;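 active = percent inhibition above the average of all tested compounds plus 3 SD, set per screening campaign, cut at about 16% in these data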;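 note: IDE supplied by intact live HEK cells; FP after avidin binding of uncleaved biotin substrate so inhibition keeps polarization high; 0% = DMSO wells and 100% = 60 µM reference IDE inhibitor Ii1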
Target sequence (P14735 whole entry, looked up): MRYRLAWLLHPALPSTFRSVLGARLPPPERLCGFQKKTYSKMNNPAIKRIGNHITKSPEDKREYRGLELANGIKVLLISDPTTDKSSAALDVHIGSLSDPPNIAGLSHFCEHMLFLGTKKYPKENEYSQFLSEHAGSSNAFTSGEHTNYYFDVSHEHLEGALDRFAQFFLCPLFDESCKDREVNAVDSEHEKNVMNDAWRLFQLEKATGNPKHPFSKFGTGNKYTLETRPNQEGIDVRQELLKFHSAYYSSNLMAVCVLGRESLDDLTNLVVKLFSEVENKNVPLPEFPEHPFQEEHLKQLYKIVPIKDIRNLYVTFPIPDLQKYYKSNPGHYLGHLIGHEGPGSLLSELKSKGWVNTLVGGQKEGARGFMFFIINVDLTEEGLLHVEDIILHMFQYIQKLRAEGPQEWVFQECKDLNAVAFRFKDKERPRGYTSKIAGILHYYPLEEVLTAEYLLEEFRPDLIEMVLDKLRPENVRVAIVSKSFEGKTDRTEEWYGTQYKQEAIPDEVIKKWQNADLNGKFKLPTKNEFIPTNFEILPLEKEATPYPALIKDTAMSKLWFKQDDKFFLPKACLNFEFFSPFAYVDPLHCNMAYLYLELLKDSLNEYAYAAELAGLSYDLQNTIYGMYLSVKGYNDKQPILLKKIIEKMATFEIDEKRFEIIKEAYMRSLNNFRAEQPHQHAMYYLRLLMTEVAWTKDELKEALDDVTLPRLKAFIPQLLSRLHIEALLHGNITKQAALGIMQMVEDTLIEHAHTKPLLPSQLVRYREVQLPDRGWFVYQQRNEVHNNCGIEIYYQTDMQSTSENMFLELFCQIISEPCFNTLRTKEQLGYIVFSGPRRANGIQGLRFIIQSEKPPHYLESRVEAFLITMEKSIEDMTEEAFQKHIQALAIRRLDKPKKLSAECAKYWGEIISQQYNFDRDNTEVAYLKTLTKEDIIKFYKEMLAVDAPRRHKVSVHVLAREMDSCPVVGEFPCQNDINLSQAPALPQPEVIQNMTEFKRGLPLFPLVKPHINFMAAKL
CaV13 ICDI inh – Disruptors of the CACNA1D IQ motif to Ca2+-dependent inactivation inhibitor domain association, primary screening, Förster resonance energy transfer in intact living …; HEK cells, CFP/YFP FRET ICDI-IQ, plate reader, 10 min; percent FRET-ratio fall versus neutral wells; inhibition, % at 12.3 µM; 340,000 tested, 0.098% active; AID 743397;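 active = mean replicate inhibition of at least 30% and at least 1% of replicates passing that level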;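 note: 0% = median of the neutral control wells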
PfM18AAP inh-1 – PfM18AAP inhibitors, malaria aminopeptidase, primary screen, biochemical, QFRET, recombinant enzyme. H-Glu-NHMec fluorogenic cleavage. inhibition, % at 7.35 µM. 290,000 tested, 1.2% active. AID 1822, 2009;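 active = inhibition above the campaign mean inhibition over all tested compounds plus 3 SD, cut at about 28% in these data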;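 note: 0% = plate median of test compound wells and 100% = 2 mM ZnCl2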
IDE act – human IDE activators in live cells, primary screen, fluorescence polarization, HEK cells, FAbeta-B substrate; 340,000 tested, 0.073% active; FAbeta-B cleavage; 0% vehicle, 100% cell-free pure enzyme wells; activation, % at 5.96 µM; AID 493087, 2011;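 active = activation above the mean of all tested compounds plus 3 SD, set per screening campaign, cut at about 17% in these data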
PolyA inhibitor – polyadenylation inhibitors in yeast reporter cells, primary screen, luminescence, S. cerevisiae; S. cerevisiae SKY197-pL101 polyadenylation reporter, beta-gal luminescence; efflux-impaired pdr1/pdr3 knockout yeast; score 100 = 6 SD above DMSO; activity score, % at 12 µM; 300,000 tested, 0.02% active;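 active = lowest replicate activity score at least 50, where 100 means six control SD above control mean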;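 note: yeast exposed to compound for 9 h at 30 °C; higher score means more reporter readthrough which indicates perturbed polyadenylation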
ALR inh – inhibitors of human ALR sulfhydryl oxidase, primary screen, biochemical, H2O2 detection, HRP-luminol luminescence, single point | purified ALR, DTT oxidation | inhibition, % (concentration not given with the values) | 290,000 tested, 3.8% active;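 active = mean replicate inhibition above about 79%, with every replicate also reaching it, limit read from the data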
PfM18AAP inh-2 – PfM18AAP inhibitors, malaria aminopeptidase, confirmation, biochemical, QFRET, recombinant enzyme, triplicate; shares compounds with PfM18AAP inh-1; H-Glu-NHMec fluorogenic cleavage; inhibition, % at 7.35 µM; 2,400 tested, 28% active; AID 2170, 2009;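 active = mean inhibition over replicate wells above the hit cutoff set for the earlier primary screen, cut at about 29% in these data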;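 note: 0% = median of test compound wells and 100% = 2 mM ZnCl2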
CTSL1 confirm – cathepsin L1 inhibitors, retest, confirmation, counter-screen for PFM18AAP inhibitor project, biochemical, QFRET, triplicate; shares compounds with PfM18AAP inh-1; purified cathepsin L1, Z-Leu-Arg-MCA fluorescence; inhibition, % at 5.96 µM; 2,400 tested, under 10 active; AID 2178, 2009;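 active = average inhibition across replicates above the hit cutoff set in the earlier primary screen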;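 note: 0% = median of test compound wells and 100% = Z-Phe-Ala-diazomethylketone 1 µM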
The depositor's hits bear a star; ? = inconclusive; . = no result given.

SMILES	IDE cell inh	CaV13 ICDI inh	PfM18AAP inh-1	IDE act	PolyA inhibitor	ALR inh	PfM18AAP inh-2	CTSL1 confirm
CC(C)C1NC(C(=O)O)Cc2c1[nH]c1ccccc21 (stereo not drawn)	2.3	-5.1	37.4*	-1.8	9.7	-7.5	29.2*	-1.3
CCC(C(=O)Nc1ncn[nH]1)(C(F)(F)F)C(F)(F)F	1.9	-7.6	52.7*	2.2	7.0	-6.5	69.0*	-5.7
COc1ccc(NC2=Nc3ccccc3CC2)cc1	4.2	-5.6	-3.0	-1.7	16.0	-2.8	.	.
O=C(O)C1CCN(S(=O)(=O)c2ccc(N3CCCC3C(=O)O)c([N+](=O)[O-])c2)CC1 (stereo not drawn)	4.8	-10.8	36.0*	-1.3	-3.3	-2.4	-21.2	0.9
CCNS(=O)(=O)c1ccc(NC(=O)c2c(-c3ccccc3)noc2C)cc1	-0.3	-4.3	-0.9	-0.1	5.2	-8.6	.	.
CCCCNC(=O)CSc1nc(CCC)nc2ccccc12	-6.4	-6.9	2.2	-2.8	-39.2	-6.6	.	.
CCOC(=O)c1ccc(NC(=O)c2sc3nc(N4CCOCC4)c4c(c3c2N)CCCC4)cc1	-8.4	-3.0	41.6*	1.7	-2.4	-3.5	-17.1	-2.3
Cc1c(C#N)c(NC(=O)CCl)n(Cc2ccc(F)cc2)c1C	1.6	-7.8	4.8	-3.2	-7.2	32.2	.	.
COC(=O)c1c(N)sc(C(=O)NCCc2ccccc2)c1C	.	-3.6	39.9*	3.4	2.9	43.9	-10.7	-4.5
COc1ccc(-c2cn(-c3ccc(C)c(C)c3)c(=S)[nH]2)cc1OC	2.4	-1.2	31.8*	1.9	13.0	6.6	5.6	-2.4
COc1ccc(Nc2nc(NN)nc(C)c2[N+](=O)[O-])cc1	0.5	-5.4	51.8*	8.6	0.9	-5.0	22.2	-1.1
COc1ccc2oc(=O)c(-c3nnc(NCc4ccco4)s3)cc2c1	-0.7	-10.5	39.6*	1.4	-13.0	3.4	-26.8	1.8
CCN(CC)C(=O)[C@H]1C[C@H](CC(=O)NCCC2=CCCCC2)C(=O)N2CCc3c([nH]c4cc(CCC(=O)N(C)C)ccc34)[C@]12C	.	-2.6	.	2.5	.	.	.	.
COC(=O)C1C(O)=C(C=Nc2ccc(N)cc2)C(=O)CC1(C)C (stereo not drawn)	2.2	-3.4	15.3	1.4	0.5	25.6	.	.
O=C(Nc1ccccc1O)c1ccccc1O	-9.8	-8.5	34.0*	3.1	0.2	52.9	29.3*	-5.0
O=C(COc1ccccc1)N/N=C/c1ccc([N+](=O)[O-])o1	-3.4	-5.8	38.6*	1.4	-1.6	-32.3	-20.0	7.4
COc1ccccc1NS(=O)(=O)c1cc(NC(=O)C(C)(C)C)ccc1N1CCOCC1	-2.6	-1.2	.	-0.8	-17.0	-0.9	.	.
COc1ccc(C)cc1NC(=O)Nn1cnnc1	-0.8	-3.9	62.4*	-3.0	8.0	-28.4	56.4*	-1.7
COC(=O)c1c(C)cc(O)c(C=O)c1O	-6.0	.	.	2.4	-5.0	-0.5	.	.
O=C(NNS(=O)(=O)c1ccc([N+](=O)[O-])cc1)c1ccc([N+](=O)[O-])cc1	-2.4	-20.7	35.2*	-4.0	-0.7	-3.6	15.4	-7.0
CC(C)(C)NC(=S)NC(=O)C12CC3CCC(CC(C3)C1)C2	2.6	-2.8	-6.7	2.8	-10.5	38.5	.	.
CCn1c(SCC(=O)c2ccc(O)c(O)c2)nnc1-c1ccc(C)cc1	3.5	-4.4	43.1*	7.1	-4.9	67.5	18.5	-8.7
COc1ccc(CS(=O)c2nc(C)cc(C)c2S(C)(=O)=O)cc1 (stereo not drawn)	-2.6	-3.1	-9.8	-3.2	1.4	14.3	.	.
COc1ccc(CSC(=N)N)cc1[N+](=O)[O-]	-0.7	.	-2.8	3.3	5.2	.	.	.
Cc1ccc(/C=C/C(=O)Nc2nn[nH]n2)o1	-1.8	-3.1	51.3*	3.3	17.3	28.0	14.3	5.7
SMILES	IDE cell inh	CaV13 ICDI inh	PfM18AAP inh-1	IDE act	PolyA inhibitor	ALR inh	PfM18AAP inh-2	CTSL1 confirm
CC(=O)c1ccc(OC(=O)CCc2nc3ccccc3s2)cc1	5.7	-4.9	38.7*	.	-21.1	92.9*	8.3	-42.6
O=C(Nc1cc(N2CCOCC2)ncn1)NC1(C(F)(F)F)Oc2ccccc2O1	6.4	-4.7	75.6*	-13.2	7.2	-5.4	66.2*	1.3
Cc1ccnn1CCC(=O)N1CCCC(CCC(=O)N2CCN(c3ccccn3)CC2)C1 (stereo not drawn)	-0.1	-5.7	2.6	-0.1	-1.1	-0.4	.	.
CC(C)c1ccc(-c2cc(C(=O)NN3CCN(C)CC3)c3ccccc3n2)cc1	-2.6	-7.6	0.1	3.7	-1.5	10.0	.	.
Cc1ccc(-c2nc(CS(=O)(=O)CC(=O)NCCCN3CCOCC3)c(C)o2)cc1	-2.1	-13.6	-2.6	0.1	-3.7	-10.3	.	.
Cc1cc(OCC(=O)Nn2cnnc2)c(C)cc1Br	-0.7	.	46.2*	7.4	7.1	-1.5	54.9*	-1.6
O=C(COc1ccc([N+](=O)[O-])cc1)Nn1cnnc1	0.8	-13.1	41.3*	.	13.2	-0.4	-19.5	-0.6
COC(OC)C1(CCc2ccccc2)NC(=O)NC1=O (stereo not drawn)	.	-3.8	.	-1.9	.	.	.	.
CC(C)NCC(O)c1ccc(O)c(O)c1 (stereo not drawn)	7.8	-5.7	66.2*	8.9	1.1	?	51.1*	-4.4
Cc1ccc(SCC(=O)NC2CCCCCC2)cc1	2.2	-2.3	-0.4	2.6	-9.5	-21.4	.	.
CC1(C)C(=O)OC(/C=C/c2cccc([N+](=O)[O-])c2)C(C)(C)C1=O (stereo not drawn)	-2.5	-1.0	-1.5	0.0	-18.6	-2.0	.	.
COc1cc(/C=N/N2C(=O)CSC2=S)cc(Br)c1O	.	-3.5	26.6	-94.6	.	.	.	.
Cc1nnc(N/N=C/c2c(Cl)cccc2Cl)n1N	2.8	-5.7	50.6*	-2.9	12.1	-16.4	-52.3	4.5
N/C(=N\OC(=O)c1cccs1)c1ccccc1	-3.6	-2.2	0.1	2.6	7.2	-7.7	.	.
COc1cc(C=C(C#N)C(=O)c2ccccc2)cc(OC)c1OC	.	-2.4	.	.	.	.	.	.
COc1ccc(-c2cn(-c3ccccc3)c(=S)[nH]2)cc1OC	6.8	-3.7	43.6*	-2.3	-10.3	-6.9	10.5	-5.1
c1ccc(CN2CCC3(CC2)Nc2ccccc2S3)cc1	1.6	-5.4	34.3*	-1.8	-0.4	16.4	-54.5	5.3
